Compounds without any hit were thinned out: in the full panel of roughly 83,000, 20% have a hit.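 Values shown are percent growth following 48 h exposure of cells in 96-well plates to a single concentration of compound; below 10 was considered active.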 Values without a mark were called inactive. Activity calls are given as the source filed them.
Columns and labels:
Assay in all cases: NCI-60 one-dose screen, 48 h (100 = growth as untreated, 0 = no growth, -100 = all killed)
Conditions in all cases: 10 µM unless noted
SK-MEL-2 melanoma = tested on: SK-MEL-2 melanoma
EKVX NSCLC = tested on: EKVX NSCLC
SN12C renal = tested on: SN12C renal
UO-31 renal = tested on: UO-31 renal
TK-10 renal = tested on: TK-10 renal
ACHN renal = tested on: ACHN renal
CAKI-1 renal = tested on: CAKI-1 renal
A498 renal = tested on: A498 renal
CCRF-CEM leukemia = tested on: CCRF-CEM leukemia
MOLT-4 leukemia = tested on: MOLT-4 leukemia
SR leukemia = tested on: SR leukemia
RPMI-8226 leukemia = tested on: RPMI-8226 leukemia
OVCAR-8 ovarian = tested on: OVCAR-8 ovarian
OVCAR-5 ovarian = tested on: OVCAR-5 ovarian
OVCAR-4 ovarian = tested on: OVCAR-4 ovarian
SK-OV-3 ovarian = tested on: SK-OV-3 ovarian
IGROV1 ovarian = tested on: IGROV1 ovarian
HS 578T breast = tested on: HS 578T breast
NCI/ADR-RES ovarian = tested on: NCI/ADR-RES ovarian

| SMILES | growth (SK-MEL-2 melanoma) [%] | growth (EKVX NSCLC) [%] | growth (SN12C renal) [%] | growth (UO-31 renal) | growth (TK-10 renal) [%] | growth (ACHN renal) [%] | growth (CAKI-1 renal) [%] | growth (A498 renal) [%] | growth (CCRF-CEM leukemia) [%] | growth (MOLT-4 leukemia) [%] | growth (SR leukemia) | growth (RPMI-8226 leukemia) | growth (OVCAR-8 ovarian) [%] | growth (OVCAR-5 ovarian) [%] | growth (OVCAR-4 ovarian) [%] | growth (SK-OV-3 ovarian) [%] | growth (IGROV1 ovarian) [%] | growth (HS 578T breast) [%] | growth (NCI/ADR-RES ovarian) [%] |
| --- | --- | --- | --- | --- | --- | --- | --- | --- | --- | --- | --- | --- | --- | --- | --- | --- | --- | --- | --- |
| CN1CCN(CCCCCC(=O)Nc2nc(-c3cccc(NS(=O)(=O)c4cccc5c(N(C)C)cccc45)c3)cs2)CC1 | 102 | 74.7 | 70.6 | 75.1% | 119 | 88.4 | 74.3 | 88.6 | 59.8 | 39.5 | -4.68% (active) | 34.9% | 87.8 | 91.6 | 89.6 | 105 | 87.8 | 73.1 | 94.1 |
| O=C1C(SCc2ccccc2)=C(Cl)CN1c1ccccc1 | 110 | 97.9 | 95.7 | -90.8% (active) | 136 | 94.7 | 80.9 | 94.3 | 86.1 | 84.3 | 18.5% | 83.9% | 101 | 97.5 | 103 | 126 | 103 | 104 | 102 |
| N#Cc1c(-c2ccc(Br)cc2)cc(-c2c[nH]c3ccccc23)nc1N | 39.6 | 51.6 | 66.3 | 43.6% | 96.8 | 57.4 | 30.9 | 63.7 | 34.1 | 41.4 | 25.4% | 34.4% | 66.4 | 63.9 | 74.7 | 52.6 | 34.4 | 58.6 | 24.9 |
| C=C(C)[C@@H]1CC[C@]2(COP(=O)(OCC)OCC)CC[C@]3(C)[C@H](CC[C@@H]4[C@@]5(C)CC[C@H](OP(=O)(OCC)OCC)C(C)(C)[C@@H]5CC[C@]43C)[C@@H]12 | 67.9 | 26.6 | 33.4 | 22.6% | 68.5 | 41.4 | 35.2 | 66.4 | 39.4 | 27.8 | 30.2% | -18.1% (active) | 40.5 | 84.3 | 65.5 | 77.2 | 74.5 | 74.7 | 31.8 |
| Cc1c(C(=O)/C=C/c2ccc(Cl)cc2)nnn1-c1ccc2oc(=O)ccc2c1 | 110 | 91.2 | 92.3 | 73.4% | 104 | 94.6 | 88.6 | 103 | 92.3 | 98.9 | 91% | 54.2% | 99.4 | 97.9 | 105 | 106 | 102 | 109 | 88.4 |
| O=C(NCCNc1cc(-c2cn(-c3ccccc3)nc2-c2cccc(O)c2)ccn1)Nc1cc(C(F)(F)F)cc(C(F)(F)F)c1 | 93.7 | 90.6 | 95.5 | 77.1% | 94.4 | 96.9 | 88.9 | 76.6 | 101 | 84.9 | 81.3% | 94.7% | 98.5 | 97.3 | 91.6 | 104 | 82.2 | 93.9 | 91.9 |
| Brc1cc(-c2cc(-c3ccc4c(c3)OC=CO4)[nH]n2)cs1 | 106 | 72.8 | 98.8 | 71.2% | 192 | 93.7 | 63.8 | 87.1 | 89.9 | 78.7 | 60.9% | 81% | 99.4 | 115 | 97 | 86 | 66.1 | 90 | 65.4 |
| CC[C@]12C=CCN3CC[C@@]4(c5ccc(OC)cc5N(C)[C@H]4[C@@](O)(C(=O)OC)[C@@H]1OC(=O)CCN1CCc4ccccc4C1)[C@@H]32 | 108 | 88.6 | 99.4 | 71.6% | 98.8 | 99.3 | 80.3 | 94.5 | 82.6 | 80.5 | 82.2% | 78.4% | 94.9 | 96.3 | 91.2 | 103 | 81.5 | 92 | 80.5 |

Reference: PubChem BioAssay (NCI)
